Many of the other results were omitted from the sample, so hits are more common in it than they were.
Pf apPOL block – Pf-apPOL DNA polymerase inhibition. Recombinant Pf-apPOL, molecular beacon fluorescence, 1.5 h. inhibition, % at 10 µM. hit rate 0.25% among 210,000. AID 1794808
mHTT CaM bind – mHTT-calmodulin interaction abrogation; P42858; AlphaScreen His-mHTT/GST-CaM binding, luminescence; inhibition, % at 15 µM; hit rate 3.6% among 190,000; AID 1671202;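 further: 0% = both proteins with DMSO and 100% = one protein alone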
Starred values were filed as active, the others as inactive; / = no result given. No stated cut-off is given here; in the data, active means inhibition above about 50%; inactive means the rest.

SMILES	Pf apPOL block	mHTT CaM bind
N#CCC[C@@H]1CC[C@]2(CCCN(C(=O)c3ccco3)C2)O1	-6.2	98.8*
Cc1ccccc1NC(NC(=O)c1cccs1)C(=O)c1ccccc1 (stereo not drawn)	2.1	21.0
O=C(Nc1ccc(-c2nc3ccccc3s2)c(O)c1)c1ccc(F)cc1	0.4	-3.8
CC(C)(C)C(=O)C=C1Nc2ccccc2SC1(O)CC(=O)C(C)(C)C (stereo not drawn)	/	51.1*
CC1=NN(c2ccccc2)C(=O)/C1=C/c1ccc[nH]1	-10.5	81.0*
O=C1/C(=C/c2ccco2)CC2CC1C/C(=C\c1ccco1)C2=O	2.5	47.0
NC(=O)C1CCN(C(=O)C2CN(S(=O)(=O)c3ccccc3)CC23CCCCC3)CC1 (stereo not drawn)	0.7	11.2
O=C(c1ccc(S(=O)(=O)N2CCCCC2)cc1)N1CCCCC1	-7.5	-7.4
Cc1ccc(O)c(N=Cc2ccc(Br)c([N+](=O)[O-])c2)c1	-10.9	58.0*
COc1ccc(C(NC(C)=O)c2cc(Cl)c3cccnc3c2O)cc1 (stereo not drawn)	6.8	100.0*
O=C1c2ccccc2C(=O)c2c1ccc(C(=O)Nc1ccccc1Cl)c2[N+](=O)[O-]	2.8	6.0
Cc1ccc(N2NC(=O)/C(=C\c3ccc(Cl)cc3)C2=O)cc1Cl	0.5	11.0
CCOC(=O)Oc1c(Cl)cc2oc(=O)sc2c1Cl	2.2	77.0*
COc1ccccc1C(=O)N1CCN(c2cc(-c3cccnc3)[nH]n2)CC1	-7.1	-3.3
COc1cc(OC)c(OC)cc1/C=C1/CCC/C(=C\c2cc(OC)c(OC)cc2OC)C1=O	-0.6	64.0*
C=CCNC(=O)c1cnn2c(C(F)(F)F)cc(-c3ccccc3)nc12	-4.4	51.0*
O=[N+]([O-])c1ccc(N=Cc2cc3c(cc2[N+](=O)[O-])OCO3)c(Br)c1	-7.4	4.0
COc1cccc(C(=O)Nc2cccc(-c3nc4ccccc4s3)c2)c1	-0.3	-5.5
Cc1ccc(Nc2nc(-c3ccccc3)cs2)cc1C	-7.5	72.9*
COCCN1COc2ccc3c(=O)c(Oc4ccc(C(=O)OC)cc4)c(C(F)(F)F)oc3c2C1	1.3	12.3
Cc1ccc(C)c(CNC(=O)c2cn3c(n2)CN(CC(C)C)CC3)c1	0.1	20.0
CC12CCC3C(CCC4CCCCC43C)C1CC(c1nc3ccccc3[nH]1)=C2O (stereo not drawn)	-1.0	-1.0
COc1ccc(-n2nc3c(c2NC(=O)/C=C/c2ccc(OC)c(OC)c2)CS(=O)(=O)C3)cc1	-1.8	13.0
O=c1cc2oc3cc(O)c(-c4ccc(O)cc4O)cc3nc-2cc1-c1ccc(O)cc1O	/	100.3*
C=CCN1C(=O)/C(=C/c2ccccc2O)SC1=Nc1ccccc1	-5.9	49.0
SMILES	Pf apPOL block	mHTT CaM bind
Cn1cc(-c2nc(C(=O)NCc3ccc(F)c(Cl)c3)cs2)c2cccnc21	2.1	100.2*
O=C(Nc1nnc2ccccn12)c1ccc(Cl)cc1	-9.8	51.9*
COc1ccccc1[C@H]1C(c2ccc(F)cc2)=NN(c2ccccc2)[C@@H]1CO	-8.4	66.7*
COC(=O)c1cnc2nc(C)ccc2c1Nc1ccc(OC)cc1	2.5	13.3
COc1cc(/C=C(\C#N)c2nc3ccc(C)cc3[nH]2)ccc1OCC#N	-4.5	70.3*
Nc1ccccc1Nc1c([N+](=O)[O-])c(=O)oc2ccccc12	-0.4	71.0*
Cc1ccc(C2Cn3nnc(C(=O)Nc4ccc(F)c(Cl)c4)c3CO2)cc1 (stereo not drawn)	-2.4	-7.4
Cc1cc(=O)n2[nH]c(C)c(-c3ccc(Cl)cc3)c2n1	-6.6	-3.1
CCOc1ccc2nc(NS(=O)(=O)c3ccc(F)cc3)sc2c1	0.5	3.0
COc1ccc2c(c1)CCC(C1(O)C(=O)N(C)c3ccccc31)C2=O (stereo not drawn)	-2.8	9.8
CC(=O)Nc1cc(C(=O)NC2CCCCC2C)ccc1S(=O)(=O)c1ccc(Cl)cc1 (stereo not drawn)	-20.4	17.0
CN(C)C(=O)NC(c1ccccc1)c1cc([N+](=O)[O-])c2cccnc2c1O (stereo not drawn)	-10.1	100.0*
COc1ccc(C)cc1NC(=O)CCC1CCN(c2cc(NC3CC3)ncn2)CC1	-3.4	39.2
CCOc1cccc2c1OC(c1cc(OC)c(OC)c(OC)c1)N1N=C(c3ccco3)CC21 (stereo not drawn)	-20.0	47.0
CCN(CC)CCn1c(-c2ccccc2)csc1=Nc1ccccc1	3.9	18.0
Cc1ccc(NC(=O)N2CCn3cccc3C2C)cc1F (stereo not drawn)	78.8*	5.3
COc1ccccc1-c1nc(C2CCN(C(=O)c3ccccc3)CC2)no1	-1.1	11.0
COc1ccc(CNc2nc(-c3ccc(C)cc3)nnc2C)cc1	1.5	5.4
Cn1c(NCCO)nc2ccccc21	2.2	-4.4
Cc1ccccc1NC(=O)c1ccc(-c2ccsc2)nc1	58.7*	2.0
O=C(CN1C(=O)C2CCCN2C(=O)c2ccc(F)cc21)NCc1ccccc1F (stereo not drawn)	-7.9	-2.7
CC1CN(Cc2cccc([N+](=O)[O-])c2)CC(C)O1 (stereo not drawn)	2.7	-6.4
S=c1[nH]nc(NCc2cccs2)s1	-11.7	/
O=C(Nc1cnc(N2CCCCC2)nc1)c1ccc(Br)o1	-1.6	-5.6
CCOc1ccc(C(=O)NCCn2ccc3ccccc32)cc1OCC	10.6	6.0
SMILES	Pf apPOL block	mHTT CaM bind
CC(=O)Nc1ccc(N2C(=O)/C(=C/c3ccc(Cl)cc3)C=C2c2ccccc2)cc1	-1.0	31.0
O=C1Nc2ccccc2C1=Nc1ccc(C(=O)O)cc1	-0.4	1.0
Fc1ccccc1C1CC(c2ccc(I)cc2)Nc2nnnn21 (stereo not drawn)	-5.3	11.0
COc1ccc(Cl)cc1NC(=O)c1cnn2c(C(F)(F)F)cc(-c3ccco3)nc12	4.6	1.0
O=C(Nc1ccc(Cl)c(Cl)c1)c1ccc(F)c(S(=O)(=O)NCc2cccs2)c1	4.9	81.0*
COc1ccc(C(=O)n2nnc3ccccc32)cc1[N+](=O)[O-]	5.7	4.0
Nc1ncnc(Nc2ccccc2N=Cc2ccccc2O)c1[N+](=O)[O-]	1.1	16.0
COc1ccc2c(c1)C(C)(C)C1(C=Cc3cc([N+](=O)[O-])ccc3O1)N2C (stereo not drawn)	-2.1	70.0*
Cc1ccc(C(=O)N2CCC(CCNS(=O)(=O)c3c(C)cc(C)cc3C)CC2)cc1	2.2	44.8
O=C(NCCCN1CCc2ccccc2C1)c1noc2c1CCCCC2	-0.8	4.2
O=C(Cc1nc(-c2ccccn2)n[nH]1)Nc1cc(F)ccc1F	-8.8	95.0*
CC(C)c1noc(C2CCCCN2Cc2ccc(N(C)C)cc2)n1 (stereo not drawn)	3.8	53.9*
CCC(=O)NCc1csc(C2CCCN(C(=O)c3ccc(OC)cc3C)C2)n1 (stereo not drawn)	-6.6	-11.7
CCOC1=NN(c2ccc([N+](=O)[O-])cc2)C(=O)/C1=C/c1cccc(Cl)c1Cl	-15.0	65.0*
COc1ccccc1NC1=CC(=NS(=O)(=O)c2ccc(Cl)cc2)c2ccccc2C1=O	4.1	94.0*
Nc1ccc(-c2cc(-c3ccccc3)nc(-c3ccc(N)cc3)n2)cc1	-6.3	8.2
COc1ccc(NC(=O)CN2CCC(C(=O)NCc3cccnc3)CC2)c(OC)c1	-2.7	1.3
CCOc1ccc(CC(=O)O)cc1OCC	-5.0	1.3
Cn1cccc1CN1CCc2nc(N3CCCCC3)nc(Oc3ccccc3)c2C1	1.8	71.0*
COc1ccc(C)cc1NC(=O)N1CC=C(c2cn(C(C)C)c3ncccc23)CC1	-4.2	53.1*

Bioassay records from PubChem BioAssay.
